The record followed here is PubChem BioAssay (NCI).

Among the test systems are HT29 colon; SNB-75 CNS; SNB-19 CNS; U251 CNS; PC-3 prostate; SK-MEL-5 melanoma; UACC-62 melanoma; LOX IMVI melanoma; SK-MEL-28 melanoma; SK-MEL-2 melanoma; EKVX NSCLC; SN12C renal; UO-31 renal; TK-10 renal; ACHN renal; CAKI-1 renal; CCRF-CEM leukemia; MOLT-4 leukemia.
Assay in all cases: NCI-60 one-dose screen, 48 h (100 = growth as untreated, 0 = no growth, -100 = all killed)
A further assay deals with A498 renal. As to conditions: 10 µM unless noted.
The next assay relates to HCT-15 colon. As to conditions: 10 µM unless noted.

Structures are written as SMILES. Several values for one entry are separate records, joined by “and”; a condition that tells them apart may be missing. Identical values can stand only once. The panel holds about 83,000 compounds, 20% with a hit somewhere; the sample as a whole holds those more often.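 For each line, cells grew in 96-well plates with the test compound present at a single concentration for 48 hours.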 A number with no mark means an inactive call. Activity calls are given as the source filed them. How the source made its calls: active means growth percent below 10; inactive means the rest.

As to `CCc1ccccc1-n1c(N)c(C#N)c(-c2ccc(OC)c(OC)c2)c(C#N)c1=O`, the growth was 110% in the assay on HT29 colon (10 µM); 102% in the assay on HT29 colon (100 µM); 98% in the assay on SNB-75 CNS (10 µM); -43% (active) with SNB-75 CNS (100 µM); 104% in the assay with SNB-19 CNS (10 µM); 10.5% with SNB-19 CNS (100 µM). Further, the growth with U251 CNS (10 µM) is 101%; with U251 CNS (100 µM), 8.35% (active); in the assay with PC-3 prostate (10 µM), 110%; in the assay on PC-3 prostate (100 µM), 14.2%; in the assay with SK-MEL-5 melanoma (10 µM) it was 113%; in the assay on SK-MEL-5 melanoma (100 µM) it was 67.1%. Further, the growth in the assay with UACC-62 melanoma (10 µM) was 105%; in the assay with UACC-62 melanoma (100 µM), 35%; in the assay on LOX IMVI melanoma (10 µM), 104%; in the assay on LOX IMVI melanoma (100 µM) it was 57.8%; in the assay with SK-MEL-28 melanoma (10 µM) it was 124%; in the assay on SK-MEL-28 melanoma (100 µM), 54%. For the same compound, the growth in the assay with SK-MEL-2 melanoma (10 µM) was 108%; with SK-MEL-2 melanoma (100 µM), 38%; with EKVX NSCLC (10 µM) it was 106%; with EKVX NSCLC (100 µM), 29.1%; in the assay with SN12C renal (10 µM) it was 109%; in the assay with SN12C renal (100 µM), 19.8%. Further, the growth is 85.2% with UO-31 renal (10 µM); 37.1% with UO-31 renal (100 µM); 114% with TK-10 renal (10 µM); 2.47% (active) in the assay on TK-10 renal (100 µM); 95.8% in the assay with ACHN renal (10 µM); 16.1% in the assay with ACHN renal (100 µM). In addition, the growth with CAKI-1 renal (10 µM) is 97.5%; with CAKI-1 renal (100 µM), 50.3%; with CCRF-CEM leukemia (10 µM), 112%; in the assay on CCRF-CEM leukemia (100 µM), 101%; with MOLT-4 leukemia (10 µM), 95.7%; in the assay on MOLT-4 leukemia (100 µM), 111%.
In the case of `Nc1ccccc1Nc1ccccc1`, the growth in the assay on HT29 colon (10 µM unless noted) is 118% and 97.4%; with SNB-75 CNS (10 µM unless noted), 106% and 90.7%; with SNB-19 CNS (10 µM unless noted), 97.9% and 105%; in the assay with U251 CNS (10 µM unless noted), 89.3% and 86.7%; in the assay with PC-3 prostate (10 µM unless noted) it was 87.6% and 91.7%; in the assay with SK-MEL-5 melanoma (10 µM unless noted) it was 89.5% and 94.7%. The growth in the assay with UACC-62 melanoma (10 µM unless noted) was 98.8% and 99.3%; in the assay with LOX IMVI melanoma (10 µM unless noted), 85.1% and 87%; in the assay on SK-MEL-28 melanoma (10 µM unless noted) it was 109% and 101%; in the assay with SK-MEL-2 melanoma (10 µM unless noted), 133% and 78.1%; in the assay on EKVX NSCLC (10 µM unless noted), 96.4%; with SN12C renal (10 µM unless noted), 70% and 72.6%. Moreover, the growth in the assay with UO-31 renal (10 µM unless noted) was 45.3% and 49.6%; with TK-10 renal (10 µM unless noted), 111% and 88.4%; with ACHN renal (10 µM unless noted) it was 85.5% and 75.2%; with CAKI-1 renal (10 µM unless noted), 73.3%; in the assay with A498 renal it was 105%; in the assay on CCRF-CEM leukemia (10 µM unless noted), 31.8% and 25.3%. For the same compound, in the assay with MOLT-4 leukemia (10 µM unless noted), the growth is 53.5% and 88.3%.
As to `Clc1nc(Oc2ccccc2)nc(-c2cn(-c3ccccc3)c3ccccc23)n1`, the growth with HCT-15 colon is 38.5%; in the assay with HT29 colon (10 µM unless noted), 40.6%; in the assay with SNB-75 CNS (10 µM unless noted), 105%; with U251 CNS (10 µM unless noted), 47.2%; in the assay on PC-3 prostate (10 µM unless noted) it was 41.3%; in the assay with SK-MEL-5 melanoma (10 µM unless noted), 102%. Besides, the growth in the assay on UACC-62 melanoma (10 µM unless noted) is 80.7%; in the assay on LOX IMVI melanoma (10 µM unless noted), 10.7%; in the assay on SK-MEL-28 melanoma (10 µM unless noted) it was -18.3% (active); in the assay on SK-MEL-2 melanoma (10 µM unless noted) it was -49.5% (active); in the assay on EKVX NSCLC (10 µM unless noted), 81.3%; in the assay with SN12C renal (10 µM unless noted) it was 85.9%. Further, the growth is 17% in the assay on UO-31 renal (10 µM unless noted); 114% in the assay on TK-10 renal (10 µM unless noted); 68.7% with ACHN renal (10 µM unless noted); 13.4% with CAKI-1 renal (10 µM unless noted); 128% in the assay on A498 renal; 27.2% with CCRF-CEM leukemia (10 µM unless noted). Further, the growth in the assay on MOLT-4 leukemia (10 µM unless noted) is 47%.
As for `CC1=CCC2CC1C2(C)C` (stereo not drawn), the growth is 114% and 105% with HT29 colon (10 µM unless noted); 102% and 90.3% in the assay with SNB-75 CNS (10 µM unless noted); 95.8% and 101% in the assay on SNB-19 CNS (10 µM unless noted); 97.4% and 92% in the assay on U251 CNS (10 µM unless noted); 101% and 89.5% in the assay with PC-3 prostate (10 µM unless noted); 102% and 87.7% in the assay with SK-MEL-5 melanoma (10 µM unless noted). Further, the growth was 97% and 93.6% in the assay on UACC-62 melanoma (10 µM unless noted); 93.4% and 88.6% in the assay with LOX IMVI melanoma (10 µM unless noted); 97.5% and 102% in the assay with SK-MEL-28 melanoma (10 µM unless noted); 88.2% and 108% in the assay on SK-MEL-2 melanoma (10 µM unless noted); 91.7% and 83.2% in the assay with EKVX NSCLC (10 µM unless noted); 103% and 94.4% in the assay on SN12C renal (10 µM unless noted). Besides, the growth in the assay with UO-31 renal (10 µM unless noted) is 89% and 96.1%; with TK-10 renal (10 µM unless noted) it was 113% and 119%; with ACHN renal (10 µM unless noted) it was 102% and 96.1%; in the assay on CAKI-1 renal (10 µM unless noted), 76.2% and 82.8%; in the assay on A498 renal, 103% and 81%; in the assay on CCRF-CEM leukemia (10 µM unless noted), 121% and 114%. Besides, the growth in the assay on MOLT-4 leukemia (10 µM unless noted) was 96.1% and 96%.
